PubChem BioAssay (Tox21)
Several values for one entry are separate records, joined by “and”; a condition that tells them apart may be missing. Equal entries are not always repeated. Inconclusive results are not listed. A call without a number means that no potency is given here. Values without a mark were called inactive. Activity calls are given as the source filed them. Calls follow the shape of the dose curve; as a rule, active = well fitted cell-killing curve with a large enough effect in the repeat runs; inconclusive = weak or mixed curves, or effect the other way; inactive = flat fitted curve, though single readings scatter.

Legend:
[1] = cAMP Responsive Elements (CRE) small molecule antagonists, cell-based qHTS assay: qHTS cell viability counter screen (AID 2060913); settings: CRE-bla HEK293T viability, CellTiter-Glo luminescence, 5 h; series mostly up to 92.4 µM; also: nearly all actives have a fitted effect of over 40% in size
In short: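 Cytotoxicity read in the same wells as the CRE-bla HEK293T antagonist assay: after 3 h compound with 0.25 uM NKH477 final and 2 h beta-lactamase substrate, CellTiter-Glo luminescence measured.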

[2] = cAMP Responsive Elements (CRE) small molecule agonists, cell-based qHTS assay: qHTS cell viability counter screen (AID 2060914); settings: CRE-bla HEK293T viability, CellTiter-Glo luminescence, 5 h; series mostly up to 92.4 µM; also: nearly all actives have a fitted effect of over 50% in size
In short: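 Cytotoxicity was measured as ATP luminescence (CellTiter-Glo, 30 min at room temperature) in the same wells as the CRE-bla FRET read-out. HEK293T CRE-bla cells had 3 h compound exposure at 37C/5% CO2.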
Potency is read from the fitted curve at half-maximal effect.

| Compound | Potency [1] | Potency [2] | viability change, negative = cytotoxic [1] | activity change, negative = cytotoxicity [2] |
| --- | --- | --- | --- | --- |
| CCCCCCCCCCC(=O)O | inactive | inactive |  |  |
| Nc1ccc(N=Nc2ccc(N)cc2)cc1 | inactive | inactive |  |  |
| Oc1ccccc1C=NCc1ccccc1 | inactive | inactive |  |  |
| CC(C)=CCC[C@H](C)CC=O | inactive | inactive |  |  |
| CCc1c(C)cc(N)c(CC)c1N | inactive | inactive |  |  |
| CCc1nc(N)nc(N)c1-c1ccc(Cl)cc1 | inactive | inactive |  |  |
| CS(=O)(=O)c1ccc(Cl)cc1 | inactive | inactive |  |  |
| c1cc[c]([Bi]([c]2ccccc2)[c]2ccccc2)cc1 | inactive | inactive |  |  |
| N#CCC(=O)NN | inactive | inactive |  |  |
| C[Si](NC1CCCCC1)(NC1CCCCC1)NC1CCCCC1 | inactive | inactive |  |  |
| C=C(C)OC(C)=O | inactive | inactive |  |  |
| CC(=O)c1ccc2c(c1)Cc1ccccc1-2 | inactive | inactive |  |  |
| CCO[Si](C)(CCCOCC1CO1)OCC (stereo not given) | inactive | inactive |  |  |
| CC(C)c1ccc2c(C(C)C)cc(C(C)C)c(S(=O)(=O)O)c2c1 | inactive | inactive |  |  |
| CCOC(=O)N1CCC(Nc2ccc(Cl)cc2N)CC1 | inactive | inactive |  |  |
| CC/C(C)=N\O[Si](C)(O/N=C(\C)CC)O/N=C(\C)CC | inactive | inactive |  |  |
| CC1=C(CC(=O)O)c2cc(F)ccc2/C1=C\c1ccc(S(C)=O)cc1 (stereo not given) | inactive | inactive |  |  |
| Cc1ccccc1S(=O)(=O)O | inactive | inactive |  |  |
| C1=COCCC1 | inactive | inactive |  |  |
| CC(C)(CO)[C@@H](O)C(=O)NCCCO | inactive | inactive |  |  |
| CC(=O)CC(c1ccccc1)c1c(O)c2ccccc2oc1=O (stereo not given) | inactive | inactive |  |  |
| CCCCCC(C)O (stereo not given) | inactive | inactive |  |  |
| OC[C@@H](O)[C@H](O)[C@@H](O)[C@@H](O)CO | inactive | inactive |  |  |
| CN1CCN(C2=Nc3ccccc3Oc3ccc(Cl)cc32)CC1 | inactive | inactive |  |  |

| Compound | Potency [1] | Potency [2] | viability change, negative = cytotoxic [1] | activity change, negative = cytotoxicity [2] |
| --- | --- | --- | --- | --- |
| Cc1cc(N)no1 | inactive | inactive |  |  |
| CC(=O)Nc1ccc(O)cc1 | inactive | inactive |  |  |
| Cc1c[nH]c2ccccc12 | inactive | inactive |  |  |
| CC(C)OC(=O)CCC(=O)OC(C)C | inactive | inactive |  |  |
| O=C1c2cccc3c2[C@H](CCC3)CN1[C@@H]1CN2CCC1CC2 | inactive | inactive |  |  |
| CCN(CCN)c1cccc(C)c1 | inactive | inactive |  |  |
| CCN(CC)CCOC(=O)C(c1ccccc1)C1CCCCC1 (stereo not given) | inactive | inactive |  |  |
| CCCn1cc[n+](C)c1C | inactive | inactive |  |  |
| CC(C)NCC(O)COc1ccc(COCCOC(C)C)cc1 (stereo not given) | inactive | inactive |  |  |
| OCCN1CN(CCO)CN(CCO)C1 | inactive | inactive |  |  |
| CC(C)C[C@@H]1[C@H](c2ccccc2)OC(=O)N1CCCN1CCCCCC1 | inactive | inactive |  |  |
| CCCCCCCCCCCC(=O)OCC(C)OC(=O)CCCCC(=O)O (stereo not given) | inactive | inactive |  |  |
| O=C1c2ccccc2Cc2ccccc21 | inactive | inactive |  |  |
| Nc1c2c(nc3ccccc13)CCCC2O (stereo not given) | inactive | inactive |  |  |
| CO[Si](OC)(OC)c1ccccc1 | inactive | inactive |  |  |
| CCc1cccc(C)c1N(C(=O)CS(=O)(=O)O)C(C)COC (stereo not given) | inactive | inactive |  |  |
| CN1CCN(C2=Nc3ccccc3Sc3ccc(Cl)cc32)CC1 | inactive | inactive |  |  |
| Clc1cc(Cl)c(Cl)c(Cl)c1Cl | inactive | inactive |  |  |
| O=C(CS)OCCOC(=O)CS | inactive | inactive |  |  |
| CC(C)OC(C)C | inactive | inactive |  |  |
| CC(CO)(CO)C(=O)O | inactive | inactive |  |  |
| CC(=O)N[C@@H](CS)C(=O)O | inactive | inactive |  |  |
| C1CSCCS1 | inactive | inactive |  |  |
| FC(F)(F)c1cccc(Cl)c1 | inactive | inactive |  |  |

| Compound | Potency [1] | Potency [2] | viability change, negative = cytotoxic [1] | activity change, negative = cytotoxicity [2] |
| --- | --- | --- | --- | --- |
| CCCC(=O)OCCc1ccccc1 | inactive | inactive |  |  |
| Cc1ccc2ccccc2c1[N+](=O)[O-] | inactive | inactive |  |  |
| C[C@H](CCC(=O)O)[C@H]1CC[C@H]2[C@@H]3[C@H](O)C[C@@H]4C[C@H](O)CC[C@]4(C)[C@H]3CC[C@]12C | inactive | inactive |  |  |
| O=C(O)CN(CCCN(CC(=O)O)CC(=O)O)CC(=O)O |  |  | 0.188% [at 18.9 µM] | -8.11% [at 18.9 µM] |
| CCCCCCCCN | inactive | inactive |  |  |
| O=C(O)Cc1csc(-c2ccc(Cl)cc2)n1 | inactive | inactive |  |  |
| C=CCSSCCC | inactive | inactive |  |  |
| C=CC(C)CCC=C(C)C (stereo not given) | inactive | inactive |  |  |
| CCCCC(O)/C=C(C)/C=C/C=C/C(=O)N1CCCC1=O (stereo not given) | inactive | inactive |  |  |
| Oc1ccccc1 | inactive | inactive |  |  |
| CCCC(=O)c1ccccc1 | inactive | inactive |  |  |
| CCC/C=C/CO | inactive | inactive |  |  |
| N#Cc1cscn1 | inactive | inactive |  |  |
| CCCCOCCOCCOCCCC | inactive | inactive |  |  |
| O=C(Nc1cccc2c(=O)cc(-c3nn[nH]n3)oc12)c1ccc(OCCCCc2ccccc2)cc1 | inactive | inactive |  |  |
| CN1CCN(N)CC1 | inactive | inactive |  |  |
| CN(C)c1ccc(C(=C2C=CC(=[N+](C)C)C=C2)c2ccc(N(C)C)cc2)cc1 | 30.5 µM (active) and 61.1 µM (active) and 29.8 µM (active) | 48.3 µM (active) and 61.1 µM (active) and 29.8 µM (active) |  |  |
| CCCCCCCCCCCCc1ccc(O)cc1 | 61.1 µM (active) | 61.1 µM (active) |  |  |
| N#Cc1ccc(C/C(=N/NC(=O)Nc2ccc(OC(F)(F)F)cc2)c2cccc(C(F)(F)F)c2)cc1 | inactive | inactive |  |  |
| CCOC(OCC)C(=O)c1ccccc1 | inactive | inactive |  |  |
| CCCCCC[C@@H](O)C/C=C\CCCCCCCC(=O)OC | inactive | inactive |  |  |
| CC(=O)OCCOCCOCCOC(C)=O | inactive | inactive |  |  |
| CCC1(C)C(=O)N(Cl)C(=O)N1Cl (stereo not given) | inactive | inactive |  |  |
| CC(C)(C(=O)O)c1ccc(C(O)CCCN2CCC(C(O)(c3ccccc3)c3ccccc3)CC2)cc1 (stereo not given) | inactive | inactive |  |  |

| Compound | Potency [1] | Potency [2] | viability change, negative = cytotoxic [1] | activity change, negative = cytotoxicity [2] |
| --- | --- | --- | --- | --- |
| CCCCOC(=O)COc1ccc(Cl)cc1Cl | inactive | inactive |  |  |
| CCOC(=O)CCC(=O)OCC | inactive | inactive |  |  |
| C[Si]1(C)O[Si](C)(C)O[Si](C)(C)O[Si](C)(C)O1 | inactive | inactive |  |  |
| C[Si](C)(C)Cl | inactive | inactive |  |  |
| O=[N+]([O-])C(CO)(CO)CO | inactive | inactive |  |  |
| CCC(O)CO (stereo not given) | inactive | inactive |  |  |
| N#Cc1ccccc1 | inactive | inactive |  |  |
| CC(C)O | inactive | inactive |  |  |
| CCCCCCCCCCCc1ccccc1 | inactive | inactive |  |  |
| CC(C)(C)C(=O)Oc1ccc(S(=O)(=O)Nc2ccccc2C(=O)NCC(=O)O)cc1 | inactive | inactive |  |  |
| Oc1ccc(/C=C/c2cc(O)cc(O)c2)cc1 | inactive | inactive |  |  |
| CCCCCCCCCCCCCCBr | inactive | inactive |  |  |
| CC(C)(C)OC(=O)N1C[C@@H](F)C[C@H]1C(=O)O | inactive | inactive |  |  |
| Cc1c(Cl)cccc1Nc1ccccc1C(=O)O | inactive | inactive |  |  |
| CC(=O)N[C@@H](CO)C(=O)N[C@@H](CC(=O)O)C(=O)N[C@@H](CCCCN)C(=O)N1CCC[C@H]1C(=O)O | inactive | inactive |  |  |
| CC1=CC(=O)NS(=O)(=O)O1 | inactive | inactive |  |  |
| O=P(O)(OCc1ccccc1)OCc1ccccc1 | inactive | inactive |  |  |
| CC1(C)C2=CCCC(C)(C)[C@]23CC[C@H]1C3 | inactive | inactive |  |  |
| Cc1c(N)c(=O)n(-c2ccccc2)n1C | inactive | inactive |  |  |
| Nc1cc(S(=O)(=O)O)cc2cc(S(=O)(=O)O)cc(O)c12 | inactive | inactive |  |  |
| CN1CCCC(n2nc(Cc3ccc(Cl)cc3)c3ccccc3c2=O)CC1 (stereo not given) | inactive | inactive |  |  |
| C[C@H]1[C@H](NC(=O)/C(=N/OC(C)(C)C(=O)O)c2csc(N)n2)C(=O)N1S(=O)(=O)O (stereo in doubt) | inactive | inactive |  |  |
| CCCCCCCO | inactive | inactive |  |  |
| CCCC[O][Al]([O]CCCC)[O]CCCC | inactive | inactive |  |  |

| Compound | Potency [1] | Potency [2] | viability change, negative = cytotoxic [1] | activity change, negative = cytotoxicity [2] |
| --- | --- | --- | --- | --- |
| N#CSc1ccc(N)c([N+](=O)[O-])c1 | inactive | inactive |  |  |
| CCOC(=O)CC(C)=O | inactive | inactive |  |  |
| COC(=O)[C@H](Cc1ccccc1)NC(=O)[C@@H](N)CC(=O)O | inactive | inactive |  |  |
| CCCCCCCCCCCCOCCOS(=O)(=O)O | inactive | inactive |  |  |
| CCCO[Si](OCCC)(OCCC)OCCC | inactive | inactive |  |  |
| CCCCCCCCCOC(C)=O | inactive | inactive |  |  |
| COc1ccc(/C=N/NC(=O)c2ccncc2)cc1OC | inactive | inactive |  |  |
| CCCCC1CCC(O)CC1 (stereo not given) | inactive | inactive |  |  |
| CC(C)(C)CC(C)(C)c1ccccc1O | 61.4 µM (active) | 61.4 µM (active) |  |  |
| N=c1ccn2c(n1)O[C@H]1[C@H](O)[C@@H](CO)O[C@H]12 | inactive | inactive |  |  |
| N#CCN(CC#N)CCN(CC#N)CC#N | inactive | inactive |  |  |
| O=c1cc[nH]c(=S)[nH]1 | inactive | inactive |  |  |
| CC(=O)C(C)=O | inactive | inactive |  |  |
| CC(=O)[C@H]1[C@H](C#N)C[C@H]2[C@@H]3CC=C4C[C@@H](O)CC[C@]4(C)[C@H]3CC[C@@]21C | inactive | inactive |  |  |
| Cc1ccccc1S(N)(=O)=O | inactive | inactive |  |  |
| COc1cc(OC)cc(OC)c1 | inactive | inactive |  |  |
| CCCCc1nc(Cl)c(CO)n1Cc1ccc(-c2ccccc2-c2nn[nH]n2)cc1 | inactive | inactive |  |  |
| CCOc1cc(OCC)c(C(=O)CCC(=O)O)cc1OCC | inactive | inactive |  |  |
| CCCCC/C(=C\c1ccccc1)CO | inactive | inactive |  |  |
| CC(C)(C)NCC(O)c1cc(O)cc(O)c1 (stereo not given) | inactive | inactive |  |  |
| CCCC(=O)OC[C@@H](OC(=O)CCC)[C@@H](OC(=O)CCC)[C@H](Cn1c2nc(=O)[nH]c(=O)c-2nc2cc(C)c(C)cc21)OC(=O)CCC | inactive | inactive |  |  |
| CCCCCCCCN(C)C | inactive | inactive |  |  |
| CNS(=O)(=O)Cc1ccc2[nH]cc(CCN(C)C)c2c1 | inactive | inactive |  |  |
| O[Si](c1ccccc1)(c1ccccc1)c1ccccc1 | inactive | inactive |  |  |
